The structures appear in SMILES notation. About 7,700 (2.3%) of roughly 330,000 compounds were called active. Not shown: some 26% with an inconclusive outcome. The call rests on the fitted dose curve; in most records, active means well fitted inhibition curve with a large enough effect; inconclusive means small, poorly fitted or top-dose-only effect, or effect the other way; inactive means flat fitted curve, though single readings scatter. The entries come from a sample that favours actives as a whole. A call without a number means that no potency is given here.
Potency means the concentration at half of the fitted maximal effect.

This experiment can be described thus: qHTS screen for small molecules that inhibit ELG1-dependent DNA repair in human embryonic kidney (HEK293T) cells expressing luciferase-tagged ELG1. Further: nearly all actives have a fitted effect of over 55% in size. Conditions: HEK293T ELG1-luciferase reporter, luminescence, 16 h, DNA damage induced by 5-fluorouridine; series mostly up to 46.1 µM. The method, boiled down:
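Reporter activity after DNA damage by 5-fluorouridine is monitored. Compound-treated cells incubate 16 hr at 37 °C, then ONE-Glo is added for 30 min before luminescence reading.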
For `CCCc1ccc(-c2c(C)sc(NC(=O)c3ccnn3C)c2C#N)cc1`, the Potency was 18.4 µM (active).
As for `COc1ccccc1CC(=O)NCCc1c[nH]c2ccccc12`, the entry is “inactive”.
To `CC(C)Oc1ccc(S(=O)(=O)N2CCOCC2)cc1NC(=O)C1CSC2(C)CCC(=O)N12` (stereo not drawn) belongs “inactive”; to `COc1ccc(CC(=O)Nc2c(C(N)=O)oc3ccccc23)cc1`, “inactive”.
Take `COc1ccc(-c2noc(C(C)NS(=O)(=O)c3ccc(NC(C)=O)cc3)n2)cc1` (stereo not drawn): the Potency entry was “inactive”.
As for `CCC(=O)N1CCCc2ccccc21`, the entry is “inactive”; as for `Cc1ccc(C(=O)C[n+]2cc(-c3ccccc3)n3c2CCCCC3)cc1`, “inactive”; as for `COc1ccc(C)cc1Nc1nc(C)nc2c1oc1ccccc12`, 5.17 µM (active).
To `C=CCC[C@H](Cc1ccc(F)cc1)C(=O)OC[C@@H](NC(=O)[C@@H](CC=C)CC(=O)N[C@H](CO)Cc1ccccc1)C(C)(C)C` belongs “inactive”; to `CCOC(=O)c1cccc(NC(=O)C2CCCN(S(=O)(=O)c3cnc[nH]3)C2)c1` (stereo not drawn), “inactive”.
For the compound `Cc1ncoc1C(=O)N1CCCC(C(=O)c2ccc3c4c(cccc24)CC3)C1` (stereo not drawn), the Potency was 16.4 µM (active).
To `COc1ccccc1C(=O)NCC(=O)OCC(=O)Nc1nnc(-c2ccccc2)o1` belongs “inactive”; to `COc1ccc(CN(C)C(=O)Cc2c[nH]c3ccccc23)c(OC)c1OC`, “inactive”; to `COc1ccc(NC(=O)CN(C)C(=O)c2ccc(COc3ccccc3)o2)cc1`, “inactive”.
As for `Cc1cccc2cc(CN(Cc3nnnn3Cc3ccccc3)C3CCCC3)c(=O)[nH]c12`, the figure is 20.6 µM (active).
To `COc1ccc(C(=O)NCc2ccc(Cl)cc2)cc1S(=O)(=O)N1CCCC1` belongs “inactive”; to `CC(NC(=O)COC(=O)c1ccc2ccccc2n1)c1ccccc1` (stereo not drawn), “inactive”; to `CCc1nc(SCC(=O)Nc2ccccc2OC)n[nH]1`, “inactive”.
Consider `Cc1nc2ccccc2c2oc(C(=O)NCC3CCCO3)cc12` (stereo not drawn), for which the Potency was 20.6 µM (active).
To `Cc1ccc(NC(=O)CCCNC(=O)c2ccc(Cl)cc2)cc1S(=O)(=O)N1CCOCC1` belongs “inactive”; to `COc1cc(OC)c(C(=O)OC(C)C(=O)Nc2cc(C(F)(F)F)ccc2Cl)cc1OC` (stereo not drawn), 14.6 µM (active).
As for `CCN(CC(=O)Nc1ccc(C)c(S(=O)(=O)N(C)C)c1)Cc1ccccc1`, the entry is “inactive”; as for `CCN(C[C@H]1N[C@@](CC)(C(=O)OC)[C@H]2C(=O)N(Cc3ccccc3)C(=O)[C@@H]12)S(=O)(=O)c1ccccc1`, “inactive”.
For the compound `CC(CC(=O)Nc1cc(C(F)(F)F)ccc1Cl)c1ccccc1` (stereo not drawn), the Potency entry is “inactive”.
As for `N#Cc1ccc(Oc2cc(C(F)(F)F)nc(-c3ccccn3)n2)cc1`, the entry is “inactive”; as for `O=C(CSc1nc2ccccc2s1)Nc1ccc(C(=O)O)cc1`, “inactive”.
As for `Cc1ccc(S(=O)(=O)N2[C@@H](c3ccccc3F)C(C(=O)O)=CC[C@H]2c2ccc(Cl)cc2)cc1`, the Potency result is “inactive”.
To `COc1cccc(CN(C)C(=O)CC23CC4CC(CC(C4)C2)C3)c1OC` belongs “inactive”; to `CC(=O)N1CCN(c2ccccc2NC(=S)NC(=O)c2cc3ccccc3o2)CC1`, “inactive”; to `O=C(Nc1ccc(N2CCN(C(=O)c3cccs3)CC2)cc1)c1cccnc1Cl`, “inactive”.
`O=C(C1CCC(=O)N(C2CC2)C1)N1CCN(c2ccc(Cl)cc2)CC1` (stereo not drawn): the Potency entry is “inactive”.
To `Cc1noc(/C=C/c2ccco2)c1S(=O)(=O)N1CCC(C(=O)Nc2ccc(Cl)cn2)CC1` belongs 5.8 µM (active); to `O=C(c1ccc(Cl)c([N+](=O)[O-])c1)N1CCN(c2ccccc2)CC1`, “inactive”.
To `COc1cc(/C=C2\CCCc3c2nc2ccccc2c3C(=O)O)cc(Cl)c1O` belongs “inactive”; to `Cc1ccc(-c2nn(-c3ccccc3)cc2C(=O)NCCCN2CCCC2=O)cc1`, “inactive”.
As for `COC(=O)c1cc2nc(-c3ccccc3)cc(C(F)(F)F)n2n1`, the entry is “inactive”; as for `O=C(CN1CCN(c2ccccc2O)CC1)NC(=O)NCc1ccccc1`, “inactive”; as for `CCN(CC)c1ccc(NC(=O)C2CCC(CNc3c(N4CCCC4)c(=O)c3=O)CC2)c(C)c1` (stereo not drawn), “inactive”.
Turning to `Cc1ccnc(N2CCCC(C(=O)Nc3cc(F)ccc3C)C2)n1` (stereo not drawn), the Potency entry was “inactive”.
As for `CCN(CC)S(=O)(=O)c1ccc(N(C)Cc2ccc(C(F)(F)F)cc2)nc1`, the entry is “inactive”; as for `CCOc1cccc(/C=N/NC(=S)NCCN2CCOCC2)c1O`, 13 µM (active).
To `COc1cc(/C=N/NC(=O)c2cccnc2)ccc1OC(=O)c1cccc(Br)c1` belongs “inactive”; to `CC(C(=O)N1CCc2ccccc21)N(C)CC(=O)Nc1ccc(F)cc1` (stereo not drawn), “inactive”; to `COc1ccc(CC(NC(C)=O)C(=O)NC2CCN(C(=O)c3ccc(OC)c(OC)c3)CC2)cc1OC` (stereo not drawn), “inactive”.
To `Cc1cc(C)c(OCC(=O)N(Cc2cccs2)C2CCS(=O)(=O)C2)c(C)c1` (stereo not drawn) belongs “inactive”; to `COc1ccc(CNC(=O)C[C@H]2C[C@H](C(=O)N3CCOCC3)[C@@]3(C)c4[nH]c5cc(CCC(=O)N(C)C)ccc5c4CCN3C2=O)cc1OC`, “inactive”.
For the compound `O=C(CN1C(=O)c2ccccc2S1(=O)=O)N1CCc2ccccc21`, the Potency is 20.6 µM (active).
As for `CCS(=O)(=O)Nc1ccc(C2=NN(S(=O)(=O)c3ccc(F)cc3)C(c3ccco3)C2)cc1` (stereo not drawn), the figure is 20.6 µM (active).
With `Cc1cccc(NC(=O)c2ccc3c(=O)n(CC4CCCO4)c(=S)[nH]c3c2)c1` (stereo not drawn), the Potency is 16.4 µM (active).
As for `O=C(CCN1C(=O)[C@@H]2Cc3ccccc3CN2C1=O)NCCc1ccccc1`, the entry is “inactive”; as for `Cc1nc2ccccn2c(=O)c1NC(=O)c1cccs1`, “inactive”.
To `CC(=O)NC12CC3CC(C1)CC(C(=O)N1CCN(S(=O)(=O)c4cccs4)CC1)(C3)C2` belongs “inactive”.
Turning to `O=c1c2cc(Br)ccc2nc(-c2cccc(Cl)c2)n1O`, the Potency is 18.3 µM (active).

(Values after PubChem BioAssay AID504467 (National Center for Advancing Translational Sciences (NCATS), 2011).)
